The results in this text go back to PubChem BioAssay (NCI).

SMILES strings stand for the structures. This is part of a sample that, as a whole, favours compounds with a hit. Of some 83,000 tested, about 20% had one in any assay.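 The endpoint reported here, percent growth, reads 100 for growth as untreated, 0 for no net growth and -100 for all cells dead.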 The source made the active and inactive calls. How the source made its calls: active means growth percent below 10; inactive means the rest.

In this test the test system is 786-0 renal. The test is described as follows: NCI-60 one-dose screen, 48 h (100 = growth as untreated, 0 = no growth, -100 = all killed). As to conditions: 10 µM unless noted.
Take `COc1cc(-c2nn(-c3ccccc3)cc2-c2ccnc(NCCNS(=O)(=O)c3ccc(Cl)cc3)n2)ccc1Cl`: the growth was 28.9% (inactive).
The value for `COc1cccc(-c2nc3sccn3c2-c2ccnc(NCCNS(=O)(=O)c3cccc(Cl)c3)c2)c1` was 63.6% (inactive); that for `O=C1N=c2cc3c(cc2=C/C1=C/c1sc(=S)n(CCc2ccc(O)cc2)c1O)OCCO3` was 80.5% (inactive).
To `COc1ccc(OC)c2c1[nH]c(=O)c1c3ncccc3cn21` belongs 34.7% (inactive).
To `O=S(=O)(Nc1cccc(Cl)c1)c1ccc(-c2cnc(C3CC3)o2)cc1` belongs 28.4% (inactive).
For `COc1ccc(NC(=O)CSc2nc(C)c(C(C)=O)n2-c2ccc(Cl)cc2)cc1`, the growth was 106% (inactive).
To `Cc1cc(/C=C\c2ccc3ccccc3[n+]2C)c(O)c2ncccc12` belongs 9.72% (active); to `CN(C)c1ccc(-c2ccc3[nH]c(=O)nc(-c4ccccc4)c3c2)cn1`, 44.5% (inactive).
To `O=C(c1ccccc1)N1N=C(c2ccccc2)CC1c1nnc2n(Cc3ccccc3)c(=O)c3c4c(sc3n12)CCCC4` (stereo not drawn) belongs 101% (inactive).
To `N#Cc1c(N)nc2c(C#N)c(NC(=O)c3ccccc3)nn2c1-c1ccccc1` belongs 102% (inactive).
Consider `COc1ccc(-c2nc3ccc4[nH]ncc4c3c3c2CCCC3)cc1B(O)O`, for which the growth is 63.6% (inactive).
The value for `C(=N\Nc1ncc(-c2cc3cc4c(cc3o2)OCO4)s1)/c1ccco1` was 1.77% (active); that for `Cn1c(-c2c(N)n(Cc3cccnc3)c3nc(C#N)c(C#N)nc23)nc2ccccc21` was 91% (inactive).
To `C[n+]1cccc(CC(=O)NO)c1` belongs 106% (inactive); to `C=CCSc1nc2ccccc2cc1/C=N/O`, 100% (inactive); to `O=C(CCCCCCN1CC(=O)N2[C@@H](c3ccccc3Cl)c3[nH]c4ccccc4c3C[C@H]2C1=O)NO`, 83.8% (inactive).
The value for `CCCCCCCOc1c(OC)cc(C2CC(=O)Nc3c2c(C)nn3-c2nc3ccccc3[nH]2)cc1OC` (stereo not drawn) was 4.68% (active).
For `COC(=O)c1c2c(c[n+]([O-])c1C)C(=O)C=CC2=O`, the growth is 91.6% (inactive).
As for `COc1cccc(-c2nn(-c3ccccc3)cc2-c2ccnc(NCCCNC(=O)Nc3ccc(Cl)c(Cl)c3)c2)c1`, the growth is -38.7% (active).
The value for `Cc1ccc(NS(=O)(=O)c2ccc3c(c2)C2OCCC2C(c2ccc(C(=O)C(C)C)cc2)N3)cc1C` (stereo not drawn) was 58.9% (inactive); that for `Cc1cc(NCc2cc(Nc3ccnc4cc(Cl)ccc34)ccc2F)nc(N2CCSCC2)n1` was 15.5% (inactive); that for `O=C(/C=C/c1ccc(Cl)nc1)c1ccc(Cl)cc1Cl` was 86.8% (inactive).
With `CCN(CC)CCCC(C)Nc1c2ccc(Cl)cc2nc2ccc(O)cc12` (stereo not drawn), the growth is 22.3% (inactive).
In the case of `CCCCCCCC/C=C\CCCCCCCCOc1ccccc1CC(=O)NCC[N+](C)(C)C`, the growth is 50.5% (inactive).
`Cc1cc(NCc2cc(Nc3ccnc4cc(Cl)ccc34)ccc2F)nc(N2CCCC2)n1`: the growth is -83.9% (active).
In the case of `COc1ccc(C(=O)COc2ccc(/C=C3\Oc4ccccc4C3=O)cc2)cc1`, the growth is 98.1% (inactive).
As to `Cn1c2c(c3ccc(Cl)c(Cl)c31)C(C#N)C1(CCNCC1)NC2=O` (stereo not drawn), the growth was 54.5% (inactive).
To `N#Cc1c(-c2ccccn2)[nH]c(=S)[nH]c1=O` belongs 92.2% (inactive); to `Oc1c(CN2CCCC2)cc(COCc2ccc(Br)cc2)c2cccnc12`, -8.02% (active).
To `COc1ccc(N2CCN(c3nc(-c4cc(OC)c(OC)c(OC)c4)nc4ccccc34)CC2)cc1` belongs 85.7% (inactive); to `Nc1n[nH]c(-c2cc(Cl)ccc2O)c1-c1ccccc1`, 92.7% (inactive); to `Cc1ccc(-c2cc(-c3ccccc3C)[nH]c(=O)c2C#N)s1`, 78.8% (inactive).
The value for `O=C(COc1ccc(/C=C2\Oc3ccccc3C2=O)cc1)c1ccc(Cl)cc1` was 91% (inactive); that for `O=C1CCC2=C3C4CCCCC4C(=O)C4CCCC(OC2C1)C34` (stereo not drawn) was -9.63% (active); that for `O=C(Nc1ccccc1Cl)Oc1ccc(-c2ccccc2)cc1` was 97.2% (inactive).
For the molecule `N#C/C(=C\c1ccc(-c2ccccc2F)o1)c1nc(-c2ccco2)cs1`, the growth was 104% (inactive).
The value for `O=[N+]([O-])c1ccc(Sc2cccc[n+]2[O-])c2nonc12` was 92.6% (inactive); that for `COc1cccc(C(=O)NCCNc2cc(-c3cn(-c4ccccc4)nc3-c3cccc(OC)c3)ccn2)c1` was 50.5% (inactive).
